Bioassay records as filed in PubChem BioAssay.
In the library only some 7.2% were active in any assay of this set; here they are far more common.
FMDV antiviral – blocks foot and mouth disease virus | FMDV antiviral cell-based qHTS | Potency, µM (titrated, usually from 57.9 µM), for inactives: at the top dose activity change, negative = inhibition, hits mostly inhibitors | AID 1159524 | hit rate 1.2% among 410,000; calls by dose curve; tested in HEK293T cells; also: read-out not given here; nearly all actives have a fitted effect of over 45% in size
Lassa entry inh – Lassa virus entry inhibition; AID 540256; Lassa virus pseudotype entry inhibition, cell reporter; hit rate 1.2% among 300,000; Potency, µM (highest dose often 37.9 µM), inactives show at the highest dose activity change, negative = inhibition, usual class: inhibitors; calls by dose curve; tested in HEK293 cells; also: nearly all actives have a fitted effect of over 50% in size
RE007 growth inh – less growth of the S. pombe RE007 Vpr strain | AID 651644 | hit rate 0.21% among 360,000 | Potency, µM (top dose mostly 92.2 µM), inactives show at the top dose activity change, negative = less growth, usual class: inhibitors | S. pombe RE007 Vpr strain, BacTiter-Glo ATP luminescence, 24 h; active = well fitted falling curve with a large enough effect; inconclusive = small, poorly fitted or top-dose-only effect; inactive = no such curve, though single readings can be large or run the other way; also: nearly all actives have a fitted effect of over 50% in size
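Fission yeast RE007 carrying one integrated HIV-1 vpr copy, seeded at OD 0.01 in PMG+AL medium with 23 nL pinned compound. Grown 24 h at 30 degrees; viability read by BacTiter-Glo luminescence after 5 min.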
Sm TGR inh – S. mansoni TGR enzyme inhibition | AID 485364 | hit rate 3% among 360,000 | Q962Y6 | Potency, µM (top dose mostly 114 µM), for the others: top-dose activity change, negative = inhibition, hits mostly inhibitors | purified TGR, DTNB reduction, TNB absorbance 405 nm; also: nearly all actives have a fitted effect of over 60% in size
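TGR 20 nM + NADPH 100 uM (dispensed conc.), cpd preinc 15 min RT; start with NADPH (500 uM addition) then DTNB (15 mM addition). Kinetic TNB absorbance, 405 nm filter. Four-parameter Hill fit across titration.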
HCV inh – blocks hepatitis C virus. Huh7.5.1 HCVcc-Cre infection, luciferase reporter, 44 h. Potency, µM (titrated, usually from 41.8 µM), inactives show top-dose activity change, negative = inhibition, actives largely listed as inhibitors. hit rate 3.4% among 340,000
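HCVcc-Cre virus at an moi near 0.5 was added right after compound to cells cultured 4 h from seeding (1,000 cells/well). Luciferase activity was determined 44 h later, 15 min after substrate addition at RT.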
MARV entry inh – blocks Marburg virus binding to or entry into cells. Marburg virus pseudotyped entry inhibition, cell reporter. Potency, µM (titrated, usually from 37.8 µM), without a hit: at the highest dose activity change, negative = inhibition, hits mostly inhibitors. hit rate 1.8% among 300,000; calls by dose curve; tested in HEK293 cells
An asterisk follows results filed as active; ? = inconclusive; / = no result shown; ! = a repeat was not active; [ ] = remark or other dose. Unless noted, calls follow the shape of the dose curve; as a rule, active = well fitted curve in the direction sought with a large enough effect; inconclusive = small, poorly fitted or top-dose-only effect, or another doubt; inactive = no such curve, though single readings can be large; an effect the other way counts as inactive or inconclusive. % is scaled to controls: 0 for no effect and ±100 for the full control effect; potency is read from the fitted curve at half-maximal effect.

SMILES | FMDV antiviral | Lassa entry inh | RE007 growth inh | Sm TGR inh | HCV inh | MARV entry inh
COc1ccc(NC2CC(=O)N(c3ccc(C(=O)O)cc3)C2=O)cc1 (stereo unspecified) | 7% | -7%[46.1 µM] | 46% | -33% | -14% | 2%
COc1ccc(NC(=O)Nc2cccc([N+](=O)[O-])c2)cc1Cl | ? | -15% | / | -2% | ? | ?
CNCCC[C@]12CC[C@H](C3=C1CCCC3)C1CCCCC12 (stereo partly specified) | / | / | / | / | / | 4.6µM*
COc1cc(/C=N/NS(=O)(=O)c2ccc(C)c([N+](=O)[O-])c2)cc([N+](=O)[O-])c1O | -16% | 15%[46.1 µM] | -1% | ? | 4% | 13%[46.1 µM]
N#CC1=C(N)N(c2ccc(Cl)cc2)C2=C(C(=O)CCC2)C1c1cc(CN2CCOCC2)cs1 (stereo unspecified) | -15% | -23%[46.1 µM] | / | 0% | / | ?
CN1CCCC(CN(C)C(=O)c2cnn(-c3nccc(-c4ccccc4C(F)(F)F)n3)c2C2CC2)C1 (stereo unspecified) | -13% | / | / | / | / | /
COc1ccc(N2CCN(S(=O)(=O)CCNC(=O)c3c(F)cccc3Cl)CC2)cc1 | -6% | 0%[46.1 µM] | / | 2% | / | /
CC(C)(CNC(=O)c1cnn(-c2ncc3c(n2)-c2ccccc2CC3)c1C1CC1)N1CCOCC1 | -13% | / | / | / | / | /
COc1cc(C=C2CN(C)C(=O)C2=O)ccc1O | -8% | / | -21% | / | / | /
CC1(C(=O)NCCc2c[nH]c3ccccc23)CCN1Cc1ccccc1OC(F)F (stereo unspecified) | -26% | / | -4% | / | / | /
COc1ccc(CNC(=O)c2cc3oc4ccccc4c3n2C)cc1OC | 0% | / | / | -1% | / | 5µM*
COc1ccc(NC(=O)CCl)cn1 | / | / | / | 14µM* | / | /
CCN1CCS/C1=C\C=C\C1=[N+](CC)CCS1 | ? | / | ? | -17% | 6.3µM* | 2.5µM*
Cc1ccc(C(=O)Nc2ncc(Cc3ccccc3)s2)o1 | -10% | ? | -17%[3.69 µM] | 0% | ? | 5.2µM*
CC(=O)N1CCCC1c1nc2ccccc2n1Cc1ccccc1F (stereo unspecified) | -8% | -18%[46.1 µM] | / | -14% | / | 3%[46.1 µM]
Cn1cccc1/C=N/n1c(-c2ccccc2)n[nH]c1=S | -6% | ? | 18% | 6% | 14% | ?
O=C(Nc1ccc2cn[nH]c2c1)c1c(Cl)cccc1Cl | -9% | 15% | 3% | 1% | -18% | 10%
COc1ccc(/C=N/OCC(=O)NC(c2ccccc2)c2ccccc2)cc1OC | 7.1µM* | ? | 22% | -2% | 4µM* | ?
CS(=O)(=O)CCNCc1ccc(-c2ccc3ncnc(Nc4ccc(OCc5cccc(C(F)(F)F)c5)cc4)c3c2)o1 | / | 28µM* | / | / | / | /
COc1cccc2c1C(=O)c1c(O)c3c(c(O)c1C2=O)C[C@@](O)(C(=O)CO)C[C@@H]3O[C@H]1C[C@H](N)[C@H](O)[C@H](C)O1 | ? | 0.37µM* | -4%[18.4 µM] | ? | 0%[8.37 µM] | 0.73µM*
CCOC(=O)[C@]12Cc3cc(OC)ccc3[C@H]1N(C(C)C)C(=O)c1cc(OC)ccc12 | 16µM* | / | -26% | / | / | /
COc1ccc(C(=O)CSc2nnc(-c3ccoc3C)n2CC2CCCO2)cc1 (stereo unspecified) | -12% | 3% | -2% | 45µM* | -5% | -2%
CCCCCn1c(Sc2nc3ccccc3s2)nc2c1c(=O)[nH]c(=O)n2C | / | ? | 11% | -23% | 8.9µM* | ?
C#CCNC(=O)C1=C[C@@H](C2CCCCC2)C[C@@H](OCc2ccc(CO)cc2)O1 | -8% | / | -3% | 22µM* | ? | /
CC(=O)c1ccccc1NC(=O)COC(=O)c1ccc2c(c1)nc(C)n2-c1ccccc1 | / | -8% | / | -1% | 6% | 7%
SMILES | FMDV antiviral | Lassa entry inh | RE007 growth inh | Sm TGR inh | HCV inh | MARV entry inh
COc1ccccc1CN1CC2(CCN(C(=O)c3cccc(F)c3)CC2)C1 | -4% | / | / | / | / | /
CCCOc1c(Cl)cc(C(=O)Nc2ccc3c(c2)OCO3)cc1OCC | ? | ? | -9% | -13% | 13µM* | ?
COCC(=O)Nc1cc(C(=O)N2CCCCC2c2nccn2C)cc2nc(-c3ccccc3)n(C)c12 (stereo unspecified) | 4% | / | / | / | / | /
CN1CCN(CCCNC(=O)c2ccc(/C=C3\Sc4ccccc4N(Cc4ccc(F)cc4)C3=O)cc2)CC1 | 19% | / | 3% | 8% | ? | /
Cc1oc2ncn(CC(C)C)c(=O)c2c1C(=O)Nc1cc(F)ccc1F | 3% | -7%[46.1 µM] | / | 5% | / | /
c1ccc(Nc2ccccn2)cc1 | 25% | 5% | -4% | -8% | -12% | 1%
COc1ccc(OC)c2sc(N3CCCCC3)nc12 | 72% | -18% | ? | 8% | 13µM* | -16%
COc1ccccc1N(C)S(=O)(=O)c1ccc(C(=O)N(C)Cc2cccc(OC)c2OC)cc1 | ? | / | -6% | / | / | /
CC(C)c1ccc(NC(=O)C2CCCN(S(=O)(=O)c3cccc4cccnc34)C2)cc1 (stereo unspecified) | ? | ? | / | -1% | / | ?
C/C(=N\Nc1nc2ccccc2[nH]1)c1ccc(N2CCOCC2)cc1 | -54% | 10µM* | -2% | 0% | ? | ?
COc1ccc2c(c1)CCc1c(C(=O)Nc3c(C)nn(Cc4ccc(Cl)cc4)c3C)noc1-2 | -26% | -10%[46.1 µM] | / | -26% | / | -4%[46.1 µM]
Oc1ccc(Nc2nc(-c3ccc(O)cc3)cs2)cc1 | 46% | ? | 5% | -1% | 10µM* | -17%
COc1cccc(CC2(CO)CCCN(Cc3cc4ccccc4[nH]3)C2)c1 (stereo unspecified) | -19% | ? | -8% | -16% | -18% | 4µM*
O=C(O)c1cccc(NC(=O)c2cc3cc(Br)cc(Br)c3oc2=O)c1 | 10% | 26%[46.1 µM] | / | -22% | / | /
CCN(Cc1ccccc1)C(c1cc2cc(C)cc(C)c2[nH]c1=O)c1nnnn1CCOC (stereo unspecified) | -13% | -22% | 8% | 0% | 3% | ?
Cc1ccccc1N1CC(c2nnc(NC(=O)c3ccco3)s2)CC1=O (stereo unspecified) | 0% | -2%[46.1 µM] | / | -10% | / | -1%[46.1 µM]
Cc1ccc(-c2cc(-c3ccc4c(c3)OCO4)c(C#N)c(N)n2)o1 | -12% | ? | -13% | 10µM* | ? | ?
O=C(COc1ccccc1)Nc1ccc(S(=O)(=O)NCc2ccco2)cc1 | 38% | 23µM* | 12% | ? | ? | ?
C/C=C\C=C/C(=O)Nc1cccc(C2=NOC3(C2)C[C@@H](C(N)=O)N(C(=O)c2ccc(Cl)cc2)C3)c1 (stereo partly specified) | 6% | / | -7% | 3.2µM* | -23% | /
CC(=O)n1nc(-c2ccco2)nc1SCc1ccccc1 | 37% | -4% | 0% | 32µM* | -6% | 8%
NC(=O)C(c1ccc(Br)cc1)c1ccc(C(=O)c2ccccc2)cc1 (stereo unspecified) | -21% | ? | 12% | 6% | 10µM* | ?
O=C(c1cccc(Cl)c1)N1CCC(=O)N(C(COCc2ccccc2)Cc2ccccc2)CC1 (stereo unspecified) | -20% | 4.6µM* | -6% | -16% | -23% | ?
Cc1cccc(OCCCN2CCCCCC2)c1 | / | ? | 0% | 5% | 32µM* | ?
CN(CCCC1CCCC1)C(=O)CC1C(=O)NCCN1Cc1ccc(F)cc1 (stereo unspecified) | 0% | -10% | 8% | 28µM* | 27% | -1%
O=C(CCS(=O)(=O)c1ccccc1)Nc1ccc(-c2nc3ccccc3s2)cc1 | 16% | ? | -16% | -10% | ? | 14µM*
